Holding throughout (assay): NCI-60 one-dose screen, 48 h (100 = growth as untreated, 0 = no growth, -100 = all killed)
The test system of test [1] is T-47D breast. Conditions: 10 µM unless noted.
Test [2] relates to BT-549 breast. Conditions: 10 µM unless noted.
Test [3] concerns MDA-MB-435 melanoma. The note with it: 10 µM unless noted.
In test [4] the test system is SW-620 colon. The note with it: 10 µM unless noted.
In test [5] the test system is MCF7 breast. Conditions: 10 µM unless noted.
Test [6] deals with HCT-116 colon. The note with it: 10 µM unless noted.
For test [7], the system named is HCC-2998 colon. Conditions: 10 µM.
In test [8] the test system is KM12 colon. The note with it: 10 µM unless noted.

About 83,000 compounds went through this panel and 20% of them were active in at least one assay; those are over-represented in the sample as a whole.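 The test compound was applied at a single concentration to cells in 96-well plates for 48 hours, and percent growth was recorded.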 Values without a mark were called inactive. Active and inactive are the calls of the source. How the source made its calls: active means growth percent below 10; inactive means the rest.

For the compound `CC(CCCC(=O)O)c1ccoc1` (stereo not drawn), the growth is 89.6% in test [1]; 108% in test [2]; 107% in test [3]; 110% in test [4]; 94.1% in test [5]; 101% in test [6]. For the same compound, the values for the growth in test [7] and in test [8] were 96.7% and 98.7%, respectively.

Turning to `O=C(O)c1ccc2c(c1)nc(Nc1cccc(Cl)c1)c1ccncc12`, the growth in test [1] is -22.1% (active); in test [2] it was -5.65% (active); in test [3], 5.4% (active); in test [4] it was 6.63% (active); in test [5], 5.91% (active); in test [6], 3.79% (active). The growth in test [7] is 15.1%; in test [8], 11.5%.

`O=c1[nH]c(N2CCOCC2)nc2scc(-c3ccccc3)c12`: the growth in test [1] is 80.7%; in test [2], 92.4%; in test [3] it was 91.7%; in test [4], 110%; in test [5], 92.2%; in test [6], 98.3%. The growth in test [7] was 106%; in test [8], 97.6%.

For the compound `Cc1cc(N2CCCC2)nc(N(CCCNc2ccnc3cc(Cl)ccc23)Cc2ccc3c(c2)OCO3)n1`, the growth is -18.4% (active) in test [1]; -14.1% (active) in test [2]; -71.9% (active) in test [3]; -27% (active) in test [4]; -12.8% (active) in test [5]; -22.9% (active) in test [6]. The growth in test [7] was -52.4% (active); in test [8] it was 19.1%.

In the case of `COC(=O)[C@@H](C)CNS(=O)(=O)N(c1cc(C(F)(F)F)cc(C(F)(F)F)c1)C1CCN(Cc2ccc(F)cc2)CC1`, the growth is 31.1% in test [1]; 89.6% in test [2]; 76.8% in test [3]; 73.9% in test [4]; 48.7% in test [5]; 43.4% in test [6]. The values for the growth in test [7] and in test [8] were -65.3% (active) and 51%, respectively.

Consider `CC1(O)CCC(Nc2cc(-c3ccc(C(F)(F)F)cc3)c(C#N)c3nc4ccccc4n23)CC1` (stereo not drawn), for which the growth in test [1] was 53%; in test [2] it was 38.2%; in test [3] it was 64.7%; in test [4] it was 90.5%; in test [5], 43.9%; in test [6], 53.6%. Moreover, the growth is 86.5% in test [7] and 68.7% in test [8].

Regarding `NC1=Nc2cc(OCCCN3Cc4ccccc4C3)c(OCC3CC3)cc2C12CCCC2`, the growth is 2.41% (active) in test [1]; 68.6% in test [2]; 38.1% in test [3]; 76.3% in test [4]; 47.5% in test [5]; 32.9% in test [6]. Besides, the growth is 1.52% (active) in test [7] and 69.6% in test [8].

`NC(=O)Nc1cc(-c2cccc(F)c2)sc1C(=O)N[C@H]1CCCNC1`: the growth in test [1] is 15.1%; in test [2] it was -60.9% (active); in test [3] it was -25.8% (active); in test [4], -7.1% (active); in test [5], 14.3%; in test [6] it was -9.03% (active). For the same compound, the growth is -34.6% (active) in test [7] and 1.83% (active) in test [8].

As for `Clc1ccc2c(NCCNc3nc(N4CCCC4)nc4ccccc34)ccnc2c1`, the growth in test [1] was -14% (active); in test [2], -11.3% (active); in test [3], -41.3% (active); in test [4], 5.27% (active); in test [5] it was 28.5%; in test [6], -63.6% (active). Also, the growth is 7.18% (active) in test [7] and 10.9% in test [8].

On to `Cn1c(=O)c(F)c(Nc2ccc(I)cc2F)c2c(=O)n(C[C@@H](O)CO)cnc21`, for which the growth in test [1] was 63.7%; in test [2], 60.6%; in test [3] it was 44.3%; in test [4] it was 21.6%; in test [5] it was 83.8%; in test [6], 9.17% (active). Further, the growth in test [7] was -37.7% (active); in test [8] it was 19.9%.

With `CC(=Nc1ccccc1)C1=C(O)C(Cc2ccccc2)NC1=O` (stereo not drawn), the growth in test [1] was 67.6%; in test [2] it was 13.9%; in test [3], -27.3% (active); in test [4], 19.3%; in test [5] it was 9.54% (active); in test [6], 2.49% (active). The growth in test [7] is -20.6% (active); in test [8], -46.3% (active).

As for `Cc1cc(O)cc(-c2c(-c3ccnc(-c4cccnc4)c3)cnn2C)c1`, the growth in test [1] was 29.3%; in test [2] it was 75.1%; in test [3], 61.9%; in test [4], 83.4%; in test [5], 43.5%; in test [6], 71.9%. In addition, the growth in test [7] is 88.2%; in test [8] it was 68.6%.

With `CC(=O)O[C@]1(C)C[C@H](O)[C@]2(O)C=CO[C@H](O[C@@H]3O[C@H](CO)[C@@H](O)[C@H](O)[C@H]3O)[C@@H]21`, the growth in test [1] was 92%; in test [2] it was 94.6%; in test [3] it was 102%; in test [4] it was 113%; in test [5], 94.4%; in test [6] it was 98.1%. Also, the growth is 116% in test [7] and 95.1% in test [8].

Regarding `CN1CCC(COc2cnc(-c3cccc(Cn4nc(-c5cccc(C#N)c5)ccc4=O)c3)nc2)CC1`, the growth is -49.1% (active) in test [1]; 63.4% in test [2]; 53.8% in test [3]; 45.6% in test [4]; 60.3% in test [5]; 22.5% in test [6]. The growth is 80.7% in test [7] and 33.7% in test [8].

With `O=C(CNc1nc2ccccc2s1)Nc1ccc(-c2nc3ccccc3s2)cc1`, the growth was 73.9% in test [1]; 106% in test [2]; 109% in test [3]; 109% in test [4]; 24.8% in test [5]; 98.9% in test [6]. The growth in test [7] was 92.1%; in test [8] it was 99.2%.

For `CN1CCN(c2ccc(C(=O)Nc3n[nH]c4ccc(Cc5cc(F)cc(F)c5)cc34)c(NC3CCOCC3)c2)CC1`, the growth in test [1] is -65.6% (active); in test [2], 10.6%; in test [3], -86.5% (active); in test [4], -79.2% (active); in test [5], -72% (active); in test [6] it was -95.5% (active). In addition, the growth was -81.3% (active) in test [7] and -72.5% (active) in test [8].
